# The entries come from a sample that favours the strongest signals as a whole.
# Experiments:
# Assay in all cases: glycan array binding signal (z-score within array); higher = stronger binding
# Details in all cases: glycan notation: IUPAC condensed, linker removed
# [1] = target: Fuc(a1-3)[Gal3S(b1-4)]Glc
# Procedure, shortened: (§1)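 Arrays were curated from the Consortium for Functional Glycomics database, 3228 in total, and kept only where the protein sequence was available. Binding is expressed as a within-array Z-score. This score was averaged across arrays of the same protein sequence at different concentrations or buffers and across linkers, and negative values can be read as non-binding.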
# [2] = target: Fuc(a1-3)[GalNAc(b1-4)]Gal(b1-4)GlcNAc
# Procedure, shortened: as §1
# Gal(a1-2)Gal = target: Gal(a1-2)Gal
# Procedure, shortened: as §1
# Gal(a1-4)Gal(b1-4)Gal = target: Gal(a1-4)Gal(b1-4)Gal
# Procedure, shortened: as §1
# Gal(b1-3)Gal = target: Gal(b1-3)Gal
# Procedure, shortened: as §1
# [3] = target: Gal(b1-3)GalNAc(b1-3)Gal(a1-4)Gal(b1-4)Glc
# Procedure, shortened: as §1
# [4] = target: Gal(b1-3)GlcNAc(b1-3)Gal(b1-3)GlcNAc
# Procedure, shortened: as §1
# [5] = target: Gal(b1-3)[Fuc(a1-4)]GlcNAc(b1-3)Gal(b1-4)GlcNAc
# Procedure, shortened: as §1
# [6] = target: Gal(b1-3)[Fuc(a1-4)]GlcNAc(b1-3)Gal(b1-4)[Fuc(a1-3)]GlcNAc
# Procedure, shortened: as §1
# [7] = target: Gal(b1-4)GalNAc(a1-3)[Fuc(a1-2)]Gal(b1-4)GlcNAc
# Procedure, shortened: as §1
# [8] = target: Gal(b1-4)GalNAc(b1-3)[Fuc(a1-2)]Gal(b1-4)GlcNAc
# Procedure, shortened: as §1
# Gal(b1-4)Glc6S = target: Gal(b1-4)Glc6S
# Procedure, shortened: as §1
# [9] = target: Gal(b1-4)GlcNAc(b1-3)Gal(b1-4)[Fuc(a1-3)]GlcNAc(b1-3)Gal(b1-4)[Fuc(a1-3)]GlcNAc
# Procedure, shortened: as §1
# Gal3S(b1-3)GalNAc = target: Gal3S(b1-3)GalNAc
# Procedure, shortened: as §1
# Gal3S(b1-4)GlcNAc6S = target: Gal3S(b1-4)GlcNAc6S
# Procedure, shortened: as §1
# Gal4S6S(b1-4)GlcNAc = target: Gal4S6S(b1-4)GlcNAc
# Procedure, shortened: as §1
# GlcA(b1-6)Gal = target: GlcA(b1-6)Gal
# Procedure, shortened: as §1
# [10] = target: GlcNAc(b1-3)Gal(b1-3)GalNAc
# Procedure, shortened: as §1
# [11] = target: GlcNAc(b1-4)GlcNAc(b1-4)GlcNAc
# Procedure, shortened: as §1
# Kdn(a2-3)Gal(b1-3)GlcNAc = target: Kdn(a2-3)Gal(b1-3)GlcNAc
# Procedure, shortened: as §1
# [12] = target: Man(a1-2)Man(a1-2)Man(a1-3)[Man(a1-2)Man(a1-3)[Man(a1-2)Man(a1-6)]Man(a1-6)]Man(b1-4)GlcNAc(b1-4)GlcNAc
# Procedure, shortened: as §1
# [13] = target: Neu5Ac(a2-3)Gal(b1-4)GlcNAc(b1-3)Gal(b1-4)GlcNAc
# Procedure, shortened: as §1
# [14] = target: Neu5Ac(a2-3)Gal(b1-4)GlcNAc(b1-6)[Gal(b1-3)]GalNAc
# Procedure, shortened: as §1
# [15] = target: Neu5Ac(a2-3)Gal6S(b1-4)[Fuc(a1-3)]GlcNAc
# Procedure, shortened: as §1
# [16] = target: Neu5Ac(a2-8)Neu5Ac(a2-8)Neu5Ac(a2-8)Neu5Ac(a2-3)[GalNAc(b1-4)]Gal(b1-4)Glc
# Procedure, shortened: as §1
binder,measurement,setting,value
"C-Reactive Protein (Homo sapiens), P02741 (protein) MEKLLCFLVLTSLSHAFGQTDMSRKAFVFPKESDTSYVSLKAPLTKPLKAFTVCLHFYTELSSTRGYSIFSYATKRQDNEILIFWSKDIGYSFTVGGSEILFEVPEVTVAPVHICTSWESASGIVEFWVDGKPRVRKSLKKGYTVGAEASIILGQEQDSFGGNFEGSQSLVGDIGNVNMWDFVLSPDEINTIYLGGPFSPNVLNWRALKYEVQGEVFTKPQLWP",glycan array binding signal (z-score),[1],0.735
same,glycan array binding signal (z-score),[2],-0.478
same,glycan array binding signal (z-score),Gal(a1-2)Gal,-0.469
same,glycan array binding signal (z-score),Gal(a1-4)Gal(b1-4)Gal,-0.603
same,glycan array binding signal (z-score),Gal(b1-3)Gal,-0.554
same,glycan array binding signal (z-score),[3],-0.576
same,glycan array binding signal (z-score),[4],1.62
same,glycan array binding signal (z-score),[5],-0.4
same,glycan array binding signal (z-score),[6],-0.468
same,glycan array binding signal (z-score),[7],-0.454
same,glycan array binding signal (z-score),[8],-0.521
same,glycan array binding signal (z-score),Gal(b1-4)Glc6S,0.381
same,glycan array binding signal (z-score),[9],0.095
same,glycan array binding signal (z-score),Gal3S(b1-3)GalNAc,0.199
same,glycan array binding signal (z-score),Gal3S(b1-4)GlcNAc6S,1.48
same,glycan array binding signal (z-score),Gal4S6S(b1-4)GlcNAc,2.24
same,glycan array binding signal (z-score),GlcA(b1-6)Gal,-0.49
same,glycan array binding signal (z-score),[10],-0.505
same,glycan array binding signal (z-score),[11],1.94
same,glycan array binding signal (z-score),Kdn(a2-3)Gal(b1-3)GlcNAc,-0.402
same,glycan array binding signal (z-score),[12],-0.496
same,glycan array binding signal (z-score),[13],-0.055
same,glycan array binding signal (z-score),[14],1.51
same,glycan array binding signal (z-score),[15],0.578
same,glycan array binding signal (z-score),[16],0.158
